Measurements: the supplement of paper PMC6555819

Experiments:
Test in all cases: PBM binding z-score (relative to random genomic background probes); higher = stronger binding; sequences stand for … in GC…GCGATTGACAGCGTAGAATGAAGG
[1] = tested on: FXR:RXRa (NR concentration 270 nM, RXRa partner concentration 90 nM)
In short: (§1)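 Binding buffer was PBS pH 7.4 with 2% milk, 0.02% Triton X-100, 1 mM DTT, 0.2 mg/mL BSA and 0.4 mg/ml salmon testes DNA. In it, ligand-free nuclear receptor dimers were incubated 1 h on custom Agilent 4×180K protein-binding microarrays carrying double-stranded probes. Antibodies against each partner (one per run) detected binding, and z-scores were calculated against random background probes after regression normalization of scanned fluorescence.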

[2] = tested on: LXRa:RXRa (NR concentration 270 nM, RXRa partner concentration 90 nM)
In short: as §1

[3] = tested on: LXRa homodimer (NR concentration 270 nM)
In short: as §1

[4] = tested on: LXRb:RXRa (NR concentration 270 nM, RXRa partner concentration 90 nM)
In short: as §1

[5] = tested on: LXRb homodimer (NR concentration 270 nM)
In short: as §1

[6] = tested on: PPARa:RXRa (NR concentration 270 nM, RXRa partner concentration 90 nM)
In short: as §1

[7] = tested on: PPARg:RXRa (NR concentration 180 nM, RXRa partner concentration 90 nM)
In short: as §1

[8] = tested on: PPARg:RXRa 270nM:90nM, anti-RXR (NR concentration 270 nM, RXRa partner concentration 90 nM)
In short: as §1

[9] = tested on: PPARg:RXRa 30nM:10nM, anti-RXR (NR concentration 30 nM, RXRa partner concentration 10 nM)
In short: as §1

[10] = tested on: PPARg:RXRa 90nM:30nM, anti-RXR (NR concentration 90 nM, RXRa partner concentration 30 nM)
In short: as §1

[11] = tested on: PPARg:RXRa DBDmut IVT, anti-RXR (DBD mutation: RXRa K156A/R161A, NR concentration 270 nM, RXRa partner concentration 90 nM)
In short: as §1

[12] = tested on: PPARg:RXRa IVT, anti-PPARg (NR concentration 270 nM, RXRa partner concentration 90 nM)
In short: as §1

[13] = tested on: PPARg DBDmut:RXRa IVT, anti-PPARg (DBD mutation: PPARg1 K132A/R137A, NR concentration 270 nM, RXRa partner concentration 90 nM)
In short: as §1

[14] = tested on: PPARg DBDmut IVT, anti-PPARg (DBD mutation: PPARg1 K132A/R137A, NR concentration 270 nM)
In short: as §1

[15] = tested on: PPARg homodimer (NR concentration 180 nM)
In short: as §1

[16] = tested on: PXR:RXRa (NR concentration 270 nM, RXRa partner concentration 90 nM)
In short: as §1

[17] = tested on: PXR homodimer (NR concentration 270 nM)
In short: as §1

[18] = tested on: RARa:RXR (NR concentration 270 nM, RXRa partner concentration 90 nM)
In short: as §1

[19] = tested on: RARa homodimer (NR concentration 270 nM)
In short: as §1

[20] = tested on: RARb:RXRa (NR concentration 270 nM, RXRa partner concentration 90 nM)
In short: as §1

Sequence | PBM binding z-score [1] | PBM binding z-score [2] | PBM binding z-score [3] | PBM binding z-score [4] | PBM binding z-score [5] | PBM binding z-score [6] | PBM binding z-score [7] | PBM binding z-score [8] | PBM binding z-score [9] | PBM binding z-score [10] | PBM binding z-score [11] | PBM binding z-score [12] | PBM binding z-score [13] | PBM binding z-score [14] | PBM binding z-score [15] | PBM binding z-score [16] | PBM binding z-score [17] | PBM binding z-score [18] | PBM binding z-score [19] | PBM binding z-score [20]
ATCGAAAGTTCGAAGGTGAGTATACCCACCCGAA | 0.822 | 1.16 | 0.11 | 0.739 | -0.0356 | 1.9 | 1.07 | 1.17 | 0.177 | 0.844 | 0.0334 | 0.537 | 0.525 | 0.231 | 0.595 | 1.16 | -0.00599 | 1.67 | -0.2 | 2.07
ATCGAAAGCTCGTGAGGTGAGTATACAGAAAGGC | -0.207 | -0.537 | -0.718 | -0.546 | -0.682 | -0.128 | 0.416 | 0.00274 | 0.112 | -0.368 | -0.799 | 0.0817 | 0.275 | 0.0739 | -0.405 | -0.403 | -0.674 | -0.104 | -0.351 | 0.0466
GATACAGGGTCAGCTAGAGGCCACAGTATGGAAA | 4.67 | 3.33 | -0.234 | 2.65 | -0.958 | 4.64 | 4.12 | 3.58 | 1.09 | 2.68 | 1.47 | 2.57 | 0.921 | 0.377 | 2.57 | 3.94 | -0.253 | 5.22 | 0.785 | 4.2
AATACAGGGTCATCGTATGCCAGAGTACGCACAG | 7.33 | 5.98 | 1.87 | 4.34 | 1.25 | 5.64 | 6.62 | 5.86 | 2.88 | 4.57 | 2.86 | 4.36 | 4.37 | 2.02 | 2.61 | 4.31 | 0.464 | 5.23 | 0.493 | 4.21
ATCGACAGGTCGAAGGTGAGTATACCCACCCGAA | 0.612 | 0.709 | -0.323 | 0.59 | -0.341 | 2.27 | 2.57 | 2.71 | 1.04 | 2.75 | -0.979 | 1.09 | 0.369 | -0.333 | 0.63 | 0.914 | -0.44 | 1.5 | -0.439 | 1.64
CGAACTAGGGCATTGACAGGACAGTGAATAGTAA | 0.151 | 0.0251 | 0.031 | -0.0451 | -0.654 | 2.23 | 3.32 | 2.68 | 0.522 | 1.83 | 6.82 | 6.53 | 1.42 | 0.993 | 0.464 | -0.229 | -0.0482 | -0.297 | 0.262 | 1.14
CCTCGGAGGACAAAAGGAGGTCAGAGCTGCCAGA | 1.18 | 2.12 | 1.26 | 1.34 | -0.602 | 2.71 | 0.706 | 1.21 | -0.33 | 0.651 | 0.965 | 1.96 | -1.11 | -2.13 | 1.84 | 2.15 | 0.144 | 2.45 | 0.515 | 2.39
GCTTATAGGTAATACAAGGTGAAAGTCCGATTGT | 0.773 | 2.61 | 0.251 | 0.934 | -0.275 | 1.5 | 0.93 | 1.22 | 0.379 | 0.916 | 3.24 | 2.78 | 1 | 1.03 | 0.685 | 0.829 | 0.193 | 1.93 | 1.06 | 0.613
CTCGAAAGGTCGGTTGAGGTGCGTATACGGATAA | 2.39 | 1.39 | -0.235 | 1.24 | -0.239 | 2.3 | 0.2 | 0.942 | 0.258 | 0.457 | -0.22 | 0.354 | -0.47 | -0.617 | 0.786 | 1.84 | 0.0676 | 1.44 | -0.0377 | 2.92
GCGACTGGGGCAAATCAGGTTACCATAAGGTTGG | 0.683 | 0.358 | -0.1 | 0.749 | -0.654 | 1.73 | 1.28 | 1.07 | -0.18 | 0.553 | 4.37 | 3.69 | -0.276 | -0.972 | 0.782 | 1.1 | -0.422 | 0.759 | -0.444 | 1.14
TCATATAGGTAAACAGGTGACAGTCCGTAAGTTA | 0.832 | 0.858 | 0.306 | 0.84 | -0.213 | 2.24 | 2.52 | 3.35 | 4.16 | 3.91 | 4.87 | 4.6 | 1.49 | 1.05 | 0.856 | 0.915 | 0.237 | 0.971 | 0.875 | 0.779
ATCTCTAGGTAACCAAGTTCAATGAATGCCGAAC | 0.814 | 1.63 | 1.7 | 1.34 | 1.25 | 1.76 | 1.26 | 1.15 | 0.497 | 0.824 | 3.3 | 3.19 | 0.675 | 1.22 | 1.22 | 2.72 | 3.6 | 1.33 | 1.18 | 1.43
CCTAGCAGGCCAATCTGGGTCACACAAGGCTTGA | 1.88 | 1.82 | -0.247 | 1.21 | -0.968 | 3.68 | 3.08 | 2.68 | 0.555 | 2.1 | 4.53 | 5.23 | 0.519 | -0.276 | 0.856 | 1.56 | -0.6 | 1.86 | 0.119 | 1.76
GGAACGAGGGCAAAGTGGATAGCATCTGTCGACG | 0.8 | 0.482 | -0.564 | 0.23 | -0.66 | 2.86 | 4.34 | 5.37 | 3.71 | 5.67 | 3.95 | 3.72 | 0.652 | 0.661 | 1.42 | 0.489 | 0.241 | 0.674 | -0.182 | 2.27
